Values joined by “and” are separate entries in the source; they are usually repeats but may differ in a detail not shown here. Equal entries are not always repeated. Inconclusive results are not listed. Active and inactive are the calls of the source. Calls come from the whole dose curve; as a rule, active = well fitted activation curve with a large enough effect; inconclusive = small, poorly fitted or top-dose-only effect; inactive = no such curve, though single readings can be large or run the other way.
Target: Cellular tumor antigen p53 (Homo sapiens) (UniProt P04637)
Sequence (P04637 whole entry, looked up): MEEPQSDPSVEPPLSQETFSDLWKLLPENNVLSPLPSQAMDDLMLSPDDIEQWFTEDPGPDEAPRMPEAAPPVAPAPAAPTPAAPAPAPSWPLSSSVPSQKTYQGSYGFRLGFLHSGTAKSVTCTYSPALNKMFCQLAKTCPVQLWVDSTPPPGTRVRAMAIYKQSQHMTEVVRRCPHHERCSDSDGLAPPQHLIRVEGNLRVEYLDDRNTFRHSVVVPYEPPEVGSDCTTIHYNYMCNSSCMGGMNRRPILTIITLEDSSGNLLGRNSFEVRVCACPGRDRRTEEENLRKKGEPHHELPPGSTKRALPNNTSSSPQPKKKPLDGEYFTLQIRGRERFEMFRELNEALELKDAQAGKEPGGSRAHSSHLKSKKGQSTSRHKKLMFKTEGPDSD
Experiment: Primary qHTS for small molecule compounds that upregulate eGFP-tagged delta133p53alpha (in N-terminal) cells. (AID 2060322);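 note: cells pre-induced with doxycycline then dosed without doxycycline; series mostly up to about 56 µM; 0% = DMSO vehicle and 100% = reference activator; nearly all actives have a fitted effect of over 75% in size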
Details: NCI-H358 eGFP-delta133p53alpha fluorescence, 24 h; activation: hits give high values
Method in brief: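 NCI-H358 cells pre-induced 24 h with 10 ng/ml doxycycline for eGFP-delta133p53alpha, plated dox-free and exposed 24 h at 37C to titrated compounds. Fixed, Hoechst-stained; gated GFP peak intensity by laser scanning cytometry, normalized to DMSO (0%) and 57.5 uM 5-azacytidine (100%).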

Structure (SMILES)	activation
CC(=O)c1cc2ccccc2s1	6.21% (inactive)
Cc1ccnc2c1NC(=O)c1cccnc1N2C1CC1	-6.69% (inactive) and 7.43% (inactive)
Cc1nc2n(c(=O)c1CCN1CCC(C(=O)c3ccc(F)cc3)CC1)CCS2	23.2% (inactive)
Nc1ccc([N+](=O)[O-])c(C(F)(F)F)c1	-10.7% (inactive)
CCCCCCCCCCCCCCCCCCO	3.35% (inactive)
Cc1ccc(C(C)C)c(O)c1	-8.47% (inactive)
COc1ccc(C2C(=O)c3ccccc3C2=O)cc1	-15.9% (inactive)
O=C(CN1CCN(Cc2ccc3c(c2)OCO3)CC1)N1c2ccccc2Sc2ccccc21	1.69% (inactive)
O=C(O)c1ccc(-c2cc3cccnc3c(-c3ccc4nonc4c3)n2)cc1	3.89% (inactive)
NC(=O)N[C@@H](CCC(=O)O)C(=O)O	-5.02% (inactive)
OCCOCCN1CCN(C(c2ccccc2)c2ccc(Cl)cc2)CC1 (stereo not given)	8.47% (inactive)
CN1C(=O)CC(c2ccccc2)C1=O (stereo not given)	10.7% (inactive)
COc1ccc(CCC(C)=O)cc1	-5.86% (inactive)
CO[C@H]1C[C@@H]2CC[C@@H](C)[C@@](O)(O2)C(=O)C(=O)N2CCCC[C@@H]2C(=O)O[C@H]([C@H](C)C[C@@H]2CC[C@H](OP(C)(C)=O)[C@H](OC)C2)CC(=O)[C@H](C)C=C(C)[C@@H](O)[C@@H](OC)C(=O)[C@H](C)C[C@H](C)C=CC=CC=C1C	24.8% (inactive)
Cc1ccc2ccc(Cl)cc2n1	-5.08% (inactive)
CN(C)CCOC1=Cc2ccccc2Sc2ccc(Cl)cc21	2.51% (inactive)
Oc1ccc(CCNCCCCCCNCCc2ccccc2)cc1O	0% (inactive)
COc1ccccc1OC(=O)Oc1ccccc1OC	6.69% (inactive)
Cc1ccc2c(Br)cc(Br)c(O)c2n1	-18.4% (inactive)
O=C(O)c1ccccc1Nc1cccc(C(F)(F)F)c1	-19.8% (inactive)

Reference: PubChem BioAssay (NCATS)
